Source: PubChem BioAssay (NCI)
Compounds without any hit were thinned out: in the full panel of roughly 83,000, 20% have a hit.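 Cell lines were cultured in 96-well plates, exposed to a single compound concentration, and assessed for percent growth 48 hours later.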 The source made the active and inactive calls. Rule for the calls: active = growth percent below 10; inactive = the rest.

How the values were obtained:
Assay in all cases: NCI-60 one-dose screen, 48 h (100 = growth as untreated, 0 = no growth, -100 = all killed)
SK-MEL-2 melanoma = settings: 10 µM unless noted
SN12C renal = settings: 10 µM unless noted
UO-31 renal = settings: 10 µM unless noted
TK-10 renal = settings: 10 µM unless noted
ACHN renal = settings: 10 µM unless noted
A498 renal = settings: 10 µM unless noted
CCRF-CEM leukemia = settings: 10 µM
MOLT-4 leukemia = settings: 10 µM unless noted
CAKI-1 renal = settings: 10 µM unless noted

Measured: growth

CCCCS(=O)(=O)c1cc(Nc2ccc(O)c3c2C(=O)c2ccccc2C3=O)ccc1C
inactive: SK-MEL-2 melanoma 92.5% | SN12C renal 71.5% | UO-31 renal 54.8% | TK-10 renal 116% | ACHN renal 92.2% | A498 renal 126% | CCRF-CEM leukemia 59.7% | MOLT-4 leukemia 61.2%

CC(=O)O.[In]
inactive: SK-MEL-2 melanoma 98.4% | SN12C renal 109% | UO-31 renal 88.4% | TK-10 renal 100% | ACHN renal 104% | A498 renal 112% | CCRF-CEM leukemia 85.4% | MOLT-4 leukemia 99.9%

CC(O)CN(CC(C)O)N(CC(C)O)CC(C)O (configuration not stated)
inactive: SK-MEL-2 melanoma 121% | SN12C renal 107% | UO-31 renal 91.1% | TK-10 renal 99.3% | ACHN renal 99% | CAKI-1 renal 98.9% | MOLT-4 leukemia 102%

CCCCCCCCCCC1OC(C)CC(C)O1 (configuration not stated)
inactive: SK-MEL-2 melanoma 105% | SN12C renal 103% | UO-31 renal 90.9% | TK-10 renal 100% | ACHN renal 97.8% | CAKI-1 renal 95.7% | A498 renal 102% | MOLT-4 leukemia 86.7%

CC(=O)Nc1ccc(S(=O)(=O)Cl)cc1
inactive: SK-MEL-2 melanoma 111% | SN12C renal 94.5% | UO-31 renal 97.2% | TK-10 renal 100% | ACHN renal 113% | A498 renal 101% | CCRF-CEM leukemia 90.9% | MOLT-4 leukemia 104%

CCCCCCCCCCCCCCCCNC(=O)Nc1ccc(C)c(NC(=O)NCCCCCCCCCCCCCCCC)c1
inactive: SK-MEL-2 melanoma 117% | SN12C renal 103% | UO-31 renal 74.3% | TK-10 renal 112% | ACHN renal 98.7% | A498 renal 113% | MOLT-4 leukemia 104%

COc1ccc(Cn2cc3c(c2-c2ccccc2)CCc2cnoc2-3)cc1N
inactive: SK-MEL-2 melanoma 41% | SN12C renal 36.2% | UO-31 renal 29.7% | TK-10 renal 76.2% | ACHN renal 31% | MOLT-4 leukemia 25.3%
active: CAKI-1 renal 7.24% | A498 renal 1.34%

Cc1ccc(NC(=O)CCl)cc1Cl
inactive: SK-MEL-2 melanoma 85.1% | SN12C renal 93.6% | UO-31 renal 98.5% | TK-10 renal 103% | ACHN renal 92.3% | A498 renal 119% | MOLT-4 leukemia 81.8%

CC(=O)OC1/C=C\CC/C=C\C1 (configuration not stated)
inactive: SK-MEL-2 melanoma 109% | SN12C renal 95.8% | UO-31 renal 93.5% | TK-10 renal 124% | ACHN renal 96.3% | CAKI-1 renal 99.2% | CCRF-CEM leukemia 103% | MOLT-4 leukemia 116%

COC(=O)c1cc(=O)nc(N/N=C/c2ccccc2O)s1
inactive: SK-MEL-2 melanoma 97.9% | SN12C renal 90.9% | UO-31 renal 61.4% | TK-10 renal 112% | ACHN renal 92.3% | CAKI-1 renal 79% | A498 renal 112% | MOLT-4 leukemia 72.1%

CCC(C)(C)c1ccc(OCCCCCCN2CCN(c3ccc(C)c(Cl)c3)CC2)cc1
inactive: SK-MEL-2 melanoma 104% | SN12C renal 92.3% | UO-31 renal 64.5% | TK-10 renal 110% | ACHN renal 91.3% | CAKI-1 renal 77.7% | MOLT-4 leukemia 98.3%
active: CCRF-CEM leukemia -43.1%

CNc1ccc(Nc2ccc(S(=O)(=O)O)cc2)c2c1C(=O)c1ccccc1C2=O
inactive: SK-MEL-2 melanoma 130% | SN12C renal 92.8% | UO-31 renal 102% | TK-10 renal 126% | ACHN renal 98.7% | CAKI-1 renal 91.9% | CCRF-CEM leukemia 89.2% | MOLT-4 leukemia 106%

CCOC(=O)/C(C#N)=C(/CC)OCC
inactive: SK-MEL-2 melanoma 91.7% | SN12C renal 109% | UO-31 renal 84.1% | TK-10 renal 91.9% | ACHN renal 94.6% | CAKI-1 renal 95.4% | A498 renal 122% | MOLT-4 leukemia 85%

N=C(c1ccccc1)N(Cc1ccccc1)Cc1ccccc1
inactive: SK-MEL-2 melanoma 85.4% | SN12C renal 98.8% | UO-31 renal 72.6% | TK-10 renal 106% | ACHN renal 93.7% | A498 renal 96% | MOLT-4 leukemia 86.3%

CC(=O)C(CO)C(=O)Nc1ccccc1 (configuration not stated)
inactive: SK-MEL-2 melanoma 90.4% | SN12C renal 101% | UO-31 renal 106% | TK-10 renal 109% | ACHN renal 93.3% | CAKI-1 renal 94.8% | CCRF-CEM leukemia 99.2% | MOLT-4 leukemia 102%

Cc1nc2ccccc2c(=O)n1-c1cccc(OCc2cn(-c3cccc(O)c3)nn2)c1
inactive: SK-MEL-2 melanoma 90.6% | SN12C renal 97.4% | UO-31 renal 68.2% | TK-10 renal 100% | ACHN renal 93.8% | CCRF-CEM leukemia 88.3% | MOLT-4 leukemia 80.8%

CCNc1nnc(COc2ccc(CNC(=O)CCCC/C=C/C(C)C)cc2OC)o1
inactive: SK-MEL-2 melanoma 104% | SN12C renal 104% | UO-31 renal 84.2% | TK-10 renal 107% | ACHN renal 101% | A498 renal 109% | CCRF-CEM leukemia 97.5% | MOLT-4 leukemia 104%

CCn1cnc(C[C@H](NC(=O)[C@@H](NC(=O)Nc2cc(C(F)(F)F)cc(C(F)(F)F)c2)C(C)C)C(=O)OC)c1
active: SK-MEL-2 melanoma -86% [100 µM] | SN12C renal -86.8% [100 µM] | UO-31 renal -97% [100 µM] | TK-10 renal -98.7% [100 µM] | ACHN renal -98.7% [100 µM] | A498 renal -89.5% [100 µM]

CCCCN(CCCC)c1ccc(C(=O)O)cc1
inactive: SK-MEL-2 melanoma 83.5% | SN12C renal 97.9% | UO-31 renal 82.9% | TK-10 renal 86.3% | ACHN renal 105% | CAKI-1 renal 103% | MOLT-4 leukemia 99%

CC#Cc1nc(Nc2cc(C)[nH]n2)c2ccccc2n1
active: SK-MEL-2 melanoma -51.2% [100 µM] | SN12C renal -0.924% [100 µM] | UO-31 renal -6.22% [100 µM] | TK-10 renal 3.15% [100 µM] | ACHN renal 3.22% [100 µM] | A498 renal -94% [100 µM] | MOLT-4 leukemia -43.3% [100 µM]

CCCC(CCC)Oc1ccc(CCCC2=C(O)c3ccccc3C(=O)C2=O)cc1
inactive: SK-MEL-2 melanoma 27.7% | SN12C renal 45.5% | UO-31 renal 47.3% | TK-10 renal 36.2% | ACHN renal 29.9% | A498 renal 31% | CCRF-CEM leukemia 36.1% | MOLT-4 leukemia 38.1%

CC(Br)c1nc2ccccc2cc1C(N)=O (configuration not stated)
inactive: SK-MEL-2 melanoma 110% | SN12C renal 90.5% | UO-31 renal 92.6% | TK-10 renal 96.8% | ACHN renal 109% | A498 renal 94.7% | CCRF-CEM leukemia 84.5% | MOLT-4 leukemia 86.4%

CC(=O)N1N=C(c2ccc(Cl)cc2)CC1c1cn(-c2ccccc2)nc1-c1ccc([N+](=O)[O-])cc1 (configuration not stated)
inactive: SK-MEL-2 melanoma 129% | SN12C renal 96.8% | UO-31 renal 107% | TK-10 renal 111% | ACHN renal 96.8% | CAKI-1 renal 83.5% | A498 renal 109% | MOLT-4 leukemia 110%

CCCCCCN(CCCCCC)CCC(=O)Nc1ccc(S(=O)(=O)c2ccc(NC(=O)CCN(CCCCCC)CCCCCC)cc2)cc1
inactive: SK-MEL-2 melanoma 122% | SN12C renal 81.4% | UO-31 renal 52.3% | TK-10 renal 109% | ACHN renal 88.3% | CAKI-1 renal 86.6% | CCRF-CEM leukemia 51.3% | MOLT-4 leukemia 59.1%

COC(=O)[C@H](Cc1cn(C)cn1)NC(=O)[C@H](Cc1c[nH]c2ccccc12)NC(=O)Nc1cc(C(F)(F)F)cc(C(F)(F)F)c1
active: SK-MEL-2 melanoma -82.6% [100 µM] | SN12C renal -83.7% [100 µM] | TK-10 renal -66.2% [100 µM] | ACHN renal -38% [100 µM] | A498 renal -35.8% [100 µM]
inactive: UO-31 renal 22.5% [100 µM]

NC(CSC(c1ccccc1)(c1ccccc1)c1ccccc1)C(=O)NCC(=O)O (configuration not stated)
inactive: SK-MEL-2 melanoma 38.3% | SN12C renal 70.7% | UO-31 renal 84.4% | TK-10 renal 98.8% | ACHN renal 88.4% | A498 renal 65% | CCRF-CEM leukemia 53.5% | MOLT-4 leukemia 83.7%

O=C(O)COc1ccc([N+](=O)[O-])cc1Cl
inactive: SK-MEL-2 melanoma 107% | SN12C renal 88.7% | UO-31 renal 105% | TK-10 renal 103% | ACHN renal 102% | A498 renal 115% | CCRF-CEM leukemia 88.8% | MOLT-4 leukemia 99.2%

CC(=O)c1ccc2c(c1)c1ccccc1n2C
inactive: SK-MEL-2 melanoma 98.4% | SN12C renal 92.1% | UO-31 renal 60.8% | TK-10 renal 108% | ACHN renal 110% | CAKI-1 renal 73.5% | MOLT-4 leukemia 82%
active: A498 renal -85.3%

CC(C)OCC1CO1 (configuration not stated)
inactive: SK-MEL-2 melanoma 123% | SN12C renal 109% | UO-31 renal 95.8% | TK-10 renal 107% | ACHN renal 98.7% | CAKI-1 renal 97.9% | A498 renal 117% | MOLT-4 leukemia 110%

CC(=O)N(N=O)c1ccc([N+](=O)[O-])cc1Cl
inactive: SK-MEL-2 melanoma 73.1% | SN12C renal 47.4% | UO-31 renal 57.3% | TK-10 renal 130% | ACHN renal 58.9% | CAKI-1 renal 100% | CCRF-CEM leukemia 46.8% | MOLT-4 leukemia 58.4%

Cc1ccc(S(=O)(=O)NC(CCC(=O)Nc2ccccc2)C(=O)Nc2ccccc2)cc1 (configuration not stated)
active: SK-MEL-2 melanoma -39.6% | SN12C renal 3.91% | UO-31 renal -16.3% | TK-10 renal -12.9% | ACHN renal -50.7% | CCRF-CEM leukemia 5.4% | MOLT-4 leukemia 8.8%
inactive: CAKI-1 renal 12%

COc1ccc(-c2nnc(SCC(=O)Nc3ccc(C(=O)/C=C/c4cc(OC)c(OC)c(OC)c4)cc3)n2-c2ccccc2)cc1OC
inactive: SN12C renal 31.8% [100 µM] | UO-31 renal 67.5% [100 µM] | MOLT-4 leukemia 44.5% [100 µM]
active: SK-MEL-2 melanoma -26.1% [100 µM] | TK-10 renal -42.5% [100 µM] | ACHN renal 1.79% [100 µM] | CAKI-1 renal 1.67% [100 µM]

O=C(CCl)c1ccc2c(c1)CCCC2
inactive: SK-MEL-2 melanoma 80.3% | SN12C renal 96.5% | UO-31 renal 91.2% | TK-10 renal 86.7% | ACHN renal 98.4% | CAKI-1 renal 74.9% | A498 renal 101% | MOLT-4 leukemia 68.6%
